{
  "source": "PubChem BioAssay (Tox21)",
  "note": "Inconclusive results are not listed. Unmarked numbers belong to inactive results. Unless noted, calls follow the shape of the full dose curve. % is scaled to controls: 0 for no effect and ±100 for the full control effect.",
  "data": [
    {"test": "qHTS assay to identify small molecule agonists of the NFkB signaling pathway (AID 1159509; active = well fitted curve in the direction sought with a large enough effect in the signal ratio in the repeat runs, not every such curve was filed as active; the % refers to the signal ratio)", "settings": "NFkB-bla ME-180 cells, beta-lactamase FRET ratio, 5 h; series mostly up to 61 µM; activation: at the top concentration", "summary_of_the_method": "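ME-180 NFkB-bla, 2,000 cells/well, overnight plating; cpd pinned in DMSO, 5 h 37 C; B/G FRET substrate 1.5 h RT; ex 405, em 460/530 nm.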", "values": [
      {"smiles": "CC(=O)Oc1ccc2c(c1)CC[C@@H]1[C@@H]2CC[C@]2(C)[C@@H](O)CC[C@@H]12", "activation": "-0.0835%"},
      {"smiles": "CC(N)CN", "note": "(stereo not given)", "activation": "0.343% [at 78.8 µM]"},
      {"smiles": "COc1cc2ncnc(Nc3ccc(F)c(Cl)c3)c2cc1OCCCN1CCOCC1", "activation": "1.16%"},
      {"smiles": "Cc1cc(OI)c(C(C)C)cc1-c1cc(C(C)C)c(OI)cc1C", "activation": "0%"},
      {"smiles": "CCc1nn(CCCN2CCN(c3cccc(Cl)c3)CC2)c(=O)n1CCOc1ccccc1", "activation": "0.0287%"},
      {"smiles": "CCN(Cc1cccc(S(=O)(=O)O)c1)c1ccc(C(=C2C=CC(=[N+](CC)Cc3cccc(S(=O)(=O)[O-])c3)C=C2)c2ccccc2)cc1", "activation": "-1.08%"},
      {"smiles": "O=C(CCCN1CCN(c2ccc(F)cc2)CC1)NC1c2ccccc2CSc2ccccc21", "note": "(stereo not given)", "activation": "1.62%"},
      {"smiles": "C=CCNc1nc(NCC=C)nc(N2CCN(C(c3ccc(F)cc3)c3ccc(F)cc3)CC2)n1", "activation": "1.38%"},
      {"smiles": "CC(C)CCCC(=O)O", "activation": "-0.592%"},
      {"smiles": "COCCOC", "activation": "-0.0201%"},
      {"smiles": "CC1C2CC(CC2C2CCCC(O)C2)C1(C)C", "note": "(stereo not given)", "activation": "0.483%"},
      {"smiles": "O=C(CS)OCCOC(=O)CS", "activation": "0.159%"},
      {"smiles": "CCCc1c(OCCCOc2ccc(OCC(=O)O)cc2)ccc(C(C)=O)c1O", "activation": "1.07%"},
      {"smiles": "CCCCCCCCCCCC[N+](C)(C)CC(=O)[O-]", "activation": "-0.675%"},
      {"smiles": "Cc1occc1C(=O)Nc1ccc(C(=O)N2CCC(F)(F)/C(=C\\C(=O)N3CCC(N4CCCCC4)CC3)c3ccccc32)cc1", "activation": "-0.502% [at 28.5 µM]"},
      {"smiles": "O=C1OCCN1/N=C/c1ccc([N+](=O)[O-])o1", "activation": "-0.346%"},
      {"smiles": "COC(OC)(C(=O)c1ccccc1)c1ccccc1", "activation": "-0.766%"},
      {"smiles": "CO/N=C1\\CN(c2nc3c(cc2F)c(=O)c(C(=O)O)cn3C2CC2)CC1CN", "note": "(stereo not given)", "activation": "1.37%"},
      {"smiles": "CC(C)C(OC(=O)c1ccccc1)C(C)(C)COC(=O)c1ccccc1", "note": "(stereo not given)", "activation": "0.0911%"},
      {"smiles": "O=C(Nc1ccc([N+](=O)[O-])cc1)Nc1ccc([N+](=O)[O-])cc1", "activation": "0.782%"},
      {"smiles": "CC(C)(CCl)c1ccccc1", "activation": "0.282%"},
      {"smiles": "Cc1nccn1-c1ccc(Sc2cccc(C3(C(N)=O)CCOCC3)c2)cc1", "activation": "-0.0221%"},
      {"smiles": "CC[C@@H]([C@H](C)O)n1ncn(-c2ccc(N3CCN(c4ccc(OC[C@@H]5CO[C@@](Cn6cncn6)(c6ccc(F)cc6F)C5)cc4)CC3)cc2)c1=O", "activation": "4.98%"},
      {"smiles": "CO[C@@]12[C@H](COC(N)=O)C3=C(C(=O)C(C)=C(N)C3=O)N1C[C@@H]1N[C@@H]12", "activation": "-0.367%"},
      {"smiles": "Cc1ccc(S)cc1", "activation": "-0.0091%"},
      {"smiles": "CCCOCCOCCO", "activation": "-0.501%"},
      {"smiles": "CC(C)c1nnc2ccc(-c3ocnc3-c3cc(F)ccc3F)cn12", "activation": "-0.0548%"},
      {"smiles": "CC(C)(C)CC(C)(C)c1ccc(OCCO)cc1", "activation": "0.0197%"},
      {"smiles": "O=C(CCCCCCC(=O)Nc1ccccc1)NO", "activation": "-0.637%"},
      {"smiles": "O=C(c1ccc(O)cc1)c1ccc(Cl)cc1", "activation": "1.37% [at 78.8 µM]"},
      {"smiles": "CO[C@H]1C=CO[C@@]2(C)Oc3c(C)c(O)c4c(O)c(c5c(c4c3C2=O)=NC2(CCN(CC(C)C)CC2)N=5)NC(=O)/C(C)=C\\C=C/[C@H](C)[C@H](O)[C@@H](C)[C@@H](O)[C@@H](C)[C@H](OC(C)=O)[C@@H]1C", "activation": "-0.779%"},
      {"smiles": "CC(C)(O)c1ccccc1CC[C@@H](SCC1(CC(=O)O)CC1)c1cccc(/C=C/c2ccc3ccc(Cl)cc3n2)c1", "activation": "1.71%"},
      {"smiles": "NC(=O)Cn1c(=O)cc(CCN2CCN(c3nccc4sccc34)CC2)c2ccc(F)cc21", "activation": "0.0591%"},
      {"smiles": "O=Cc1c(Cl)cccc1Cl", "activation": "0.262% [at 78.8 µM]"},
      {"smiles": "CC#N", "activation": "-0.357% [at 78.8 µM]"},
      {"smiles": "CCCCCCCCCCOS(=O)(=O)O", "activation": "0.733%"},
      {"smiles": "NC(=O)N(O)[C@@H]1COc2cc(OCc3ccccc3)ccc21", "activation": "1.29%"},
      {"smiles": "OCC1CC=CCC1", "note": "(stereo not given)", "activation": "0.264%"},
      {"smiles": "C[Si](NC1CCCCC1)(NC1CCCCC1)NC1CCCCC1", "activation": "-0.422%"},
      {"smiles": "CCCCCCOC(=O)C(C)C", "activation": "-1.41%"}
    ]},
    {"test": "qHTS assay to identify small molecule agonists of the NFkB signaling pathway - cell viability counter screen (AID 1159515); also: nearly all actives have a fitted effect of over 55% in size", "settings": "NFkB-bla ME-180 viability, CellTiter-Glo luminescence, 5 h; series mostly up to 61 µM; activity, negative = cytotoxic: at the top concentration", "summary_of_the_method": "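Multiplexed viability readout: after the 5 hr compound exposure and 1.5 hr FRET substrate step, CellTiter-Glo reagent went into the same NFkB-bla ME-180 wells; ATP luminescence was measured after 30 min at room temperature.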", "values": [
      {"smiles": "CC(=O)Oc1ccc2c(c1)CC[C@@H]1[C@@H]2CC[C@]2(C)[C@@H](O)CC[C@@H]12", "activity, negative = cytotoxic": "-11%"},
      {"smiles": "CC(N)CN", "note": "(stereo not given)", "activity, negative = cytotoxic": "-2.28% [at 78.8 µM]"},
      {"smiles": "COc1cc2ncnc(Nc3ccc(F)c(Cl)c3)c2cc1OCCCN1CCOCC1", "activity, negative = cytotoxic": "-15.3%"},
      {"smiles": "Cc1cc(OI)c(C(C)C)cc1-c1cc(C(C)C)c(OI)cc1C", "activity, negative = cytotoxic": "0.252%"},
      {"smiles": "CCc1nn(CCCN2CCN(c3cccc(Cl)c3)CC2)c(=O)n1CCOc1ccccc1", "activity, negative = cytotoxic": "-21.4%"},
      {"smiles": "CCN(Cc1cccc(S(=O)(=O)O)c1)c1ccc(C(=C2C=CC(=[N+](CC)Cc3cccc(S(=O)(=O)[O-])c3)C=C2)c2ccccc2)cc1", "activity, negative = cytotoxic": "-0.795%"},
      {"smiles": "O=C(CCCN1CCN(c2ccc(F)cc2)CC1)NC1c2ccccc2CSc2ccccc21", "note": "(stereo not given)", "activity, negative = cytotoxic": "-2.6%"},
      {"smiles": "C=CCNc1nc(NCC=C)nc(N2CCN(C(c3ccc(F)cc3)c3ccc(F)cc3)CC2)n1", "activity, negative = cytotoxic": "-1.81%"},
      {"smiles": "CC(C)CCCC(=O)O", "activity, negative = cytotoxic": "1.61%"},
      {"smiles": "COCCOC", "activity, negative = cytotoxic": "0.226%"},
      {"smiles": "CC1C2CC(CC2C2CCCC(O)C2)C1(C)C", "note": "(stereo not given)", "activity, negative = cytotoxic": "10.3%"},
      {"smiles": "O=C(CS)OCCOC(=O)CS", "activity, negative = cytotoxic": "0.859%"},
      {"smiles": "CCCc1c(OCCCOc2ccc(OCC(=O)O)cc2)ccc(C(C)=O)c1O", "activity, negative = cytotoxic": "-8.23%"},
      {"smiles": "CCCCCCCCCCCC[N+](C)(C)CC(=O)[O-]", "activity, negative = cytotoxic": "-6.57%"},
      {"smiles": "Cc1occc1C(=O)Nc1ccc(C(=O)N2CCC(F)(F)/C(=C\\C(=O)N3CCC(N4CCCCC4)CC3)c3ccccc32)cc1", "activity, negative = cytotoxic": "-5.26% [at 28.5 µM]"},
      {"smiles": "O=C1OCCN1/N=C/c1ccc([N+](=O)[O-])o1", "activity, negative = cytotoxic": "-8.69%"},
      {"smiles": "COC(OC)(C(=O)c1ccccc1)c1ccccc1", "activity, negative = cytotoxic": "-2.59%"},
      {"smiles": "CO/N=C1\\CN(c2nc3c(cc2F)c(=O)c(C(=O)O)cn3C2CC2)CC1CN", "note": "(stereo not given)", "activity, negative = cytotoxic": "1.81%"},
      {"smiles": "CC(C)C(OC(=O)c1ccccc1)C(C)(C)COC(=O)c1ccccc1", "note": "(stereo not given)", "activity, negative = cytotoxic": "12.7%"},
      {"smiles": "O=C(Nc1ccc([N+](=O)[O-])cc1)Nc1ccc([N+](=O)[O-])cc1", "activity, negative = cytotoxic": "18.2%"},
      {"smiles": "CC(C)(CCl)c1ccccc1", "activity, negative = cytotoxic": "-3.23%"},
      {"smiles": "Cc1nccn1-c1ccc(Sc2cccc(C3(C(N)=O)CCOCC3)c2)cc1", "activity, negative = cytotoxic": "-13.8%"},
      {"smiles": "CC[C@@H]([C@H](C)O)n1ncn(-c2ccc(N3CCN(c4ccc(OC[C@@H]5CO[C@@](Cn6cncn6)(c6ccc(F)cc6F)C5)cc4)CC3)cc2)c1=O", "activity, negative = cytotoxic": "-11.3%"},
      {"smiles": "CO[C@@]12[C@H](COC(N)=O)C3=C(C(=O)C(C)=C(N)C3=O)N1C[C@@H]1N[C@@H]12", "activity, negative = cytotoxic": "2.88%"},
      {"smiles": "Cc1ccc(S)cc1", "activity, negative = cytotoxic": "0.267%"},
      {"smiles": "CCCOCCOCCO", "activity, negative = cytotoxic": "0.312%"},
      {"smiles": "CC(C)c1nnc2ccc(-c3ocnc3-c3cc(F)ccc3F)cn12", "activity, negative = cytotoxic": "1.81%"},
      {"smiles": "CC(C)(C)CC(C)(C)c1ccc(OCCO)cc1", "activity, negative = cytotoxic": "-3.78%"},
      {"smiles": "O=C(CCCCCCC(=O)Nc1ccccc1)NO", "activity, negative = cytotoxic": "5%"},
      {"smiles": "O=C(c1ccc(O)cc1)c1ccc(Cl)cc1", "activity, negative = cytotoxic": "22.8% [at 78.8 µM]"},
      {"smiles": "CO[C@H]1C=CO[C@@]2(C)Oc3c(C)c(O)c4c(O)c(c5c(c4c3C2=O)=NC2(CCN(CC(C)C)CC2)N=5)NC(=O)/C(C)=C\\C=C/[C@H](C)[C@H](O)[C@@H](C)[C@@H](O)[C@@H](C)[C@H](OC(C)=O)[C@@H]1C", "activity, negative = cytotoxic": "-13.7%"},
      {"smiles": "CC(C)(O)c1ccccc1CC[C@@H](SCC1(CC(=O)O)CC1)c1cccc(/C=C/c2ccc3ccc(Cl)cc3n2)c1", "activity, negative = cytotoxic": "-1.28%"},
      {"smiles": "NC(=O)Cn1c(=O)cc(CCN2CCN(c3nccc4sccc34)CC2)c2ccc(F)cc21", "activity, negative = cytotoxic": "-15.9%"},
      {"smiles": "O=Cc1c(Cl)cccc1Cl", "activity, negative = cytotoxic": "-4.86% [at 78.8 µM]"},
      {"smiles": "CC#N", "activity, negative = cytotoxic": "0.255% [at 78.8 µM]"},
      {"smiles": "CCCCCCCCCCOS(=O)(=O)O", "activity, negative = cytotoxic": "4.28%"},
      {"smiles": "NC(=O)N(O)[C@@H]1COc2cc(OCc3ccccc3)ccc21", "activity, negative = cytotoxic": "5.78%"},
      {"smiles": "OCC1CC=CCC1", "note": "(stereo not given)", "activity, negative = cytotoxic": "10.7%"},
      {"smiles": "C[Si](NC1CCCCC1)(NC1CCCCC1)NC1CCCCC1", "activity, negative = cytotoxic": "-9.31%"},
      {"smiles": "CCCCCCOC(=O)C(C)C", "activity, negative = cytotoxic": "-6.88%"}
    ]}
  ]
}
